Experimental findings from paper PMC7819943, “Rice protein-binding microarrays: a tool to detect cis-acting elements near promoter regions in rice” are described below.

The full ranking holds about 68,000 sequences; the median of “fluorescence intensity (a.u.)” is about 9,100, and the highest 2% start at about 16,000. The sample as a whole holds a higher share of the highest values than the screen did.

The assay deals with OsWRKY34 (Oryza sativa, UniProt Q0JBA9 1-250). Description: protein-binding microarray (RPBM); PBS, 2% BSA, 51.3 ng/ul salmon testes DNA, 50 uM zinc acetate, 200 nM TF, 25 C, 1 h; high values mean tight binding. The conditions noted are these: protein: recombinant; tags: N-terminal polyhistidine and DsRed monomer fusion (pET32a); label: CyDye5-dUTP incorporated in the synthesized complementary strand; 3' TTTTT single-stranded linker to array surface; dsDNA, one strand shown. A digest of the protocol: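 An Axon 4000B scanner gave the binding signal as per-feature fluorescence intensity in arbitrary units. This followed washing of a custom Agilent array that had been incubated for 1 h at 25 °C with 200 nM protein in PBS, 2% BSA, salmon testes DNA and 50 µM zinc acetate. The proteins were transcription factors fused at the N-terminus to polyhistidine and DsRed, expressed in E. coli BL21-CodonPlus and purified on Ni–NTA.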
Chain of OsWRKY34 (Q0JBA9 entry or part of it): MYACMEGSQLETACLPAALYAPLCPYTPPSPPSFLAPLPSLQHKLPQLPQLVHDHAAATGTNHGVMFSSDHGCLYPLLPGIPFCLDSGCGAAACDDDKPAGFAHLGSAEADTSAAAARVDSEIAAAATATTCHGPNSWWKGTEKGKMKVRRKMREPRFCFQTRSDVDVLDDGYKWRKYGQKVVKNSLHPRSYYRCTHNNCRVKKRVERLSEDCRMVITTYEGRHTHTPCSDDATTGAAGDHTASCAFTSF
Take “ATCTTTTTGTTGTCTTTGAATTCAGTCTGTTTTTCTCATTCGGAGTCACCTAGTGCAG”: the binding signal is 17900 fluorescence intensity (a.u.).

Take “CAACCCCACCGCCGCCGCCGCAAACCGTCTCGCCGTCGCCCGGAGTCACCTAGTGCAG”: the binding signal was 11600 fluorescence intensity (a.u.).

On to “CTGACCACCAACAGGGTCACTGTCGCGTTTGCTCGATACTCGGAGTCACCTAGTGCAG”, for which the binding signal is 9920 fluorescence intensity (a.u.).

As for “TTGCTAAAAAGTCAACGGTGTCAAATATTTCGAAACGGAGCGGAGTCACCTAGTGCAG”, the binding signal was 12300 fluorescence intensity (a.u.).

Consider “TTCGTTAAATTATTTTTCTTTTTCGTTTTTTTTTTTTGTTCGGAGTCACCTAGTGCAG”, for which the binding signal was 8930 fluorescence intensity (a.u.).

“TGACTTTTTTAAATATGTTTGACCGTTCGTCTTATTGAAACGGAGTCACCTAGTGCAG”: the binding signal is 8190 fluorescence intensity (a.u.).

On to “TTGTTGTAAAGCTTATGGGTCTACTTTCATATGGTTTTGGCGGAGTCACCTAGTGCAG”, for which the binding signal is 64100 fluorescence intensity (a.u.).

For the sequence “TTTGACGTTTTTTCTCGCTGCTATTATCTCCAGGGTGGGGCGGAGTCACCTAGTGCAG”, the binding signal was 17200 fluorescence intensity (a.u.).

As for “GGAGTATATAAATATATATATTAAATACAACTCTAGACTACGGAGTCACCTAGTGCAG”, the binding signal was 26700 fluorescence intensity (a.u.).

With “ATTTTGTGTTTTTGTGGTGGTAATATTGTTTTTGAGTTCTCGGAGTCACCTAGTGCAG”, the binding signal is 9700 fluorescence intensity (a.u.).

In the case of “GAGGAGGGGAGAAACGGGAGGTTGGTGGTGGTGGTGGAGGCGGAGTCACCTAGTGCAG”, the binding signal is 15200 fluorescence intensity (a.u.).

For the sequence “TCCCCGTTACCGAGCGCCGCCGCCTCCGCCTCCACCTCTACGGAGTCACCTAGTGCAG”, the binding signal is 10100 fluorescence intensity (a.u.).

As for “CTGTATGGCCACCGTCGCAGCTCGTCCTACACGTTTCTCACGGAGTCACCTAGTGCAG”, the binding signal was 10600 fluorescence intensity (a.u.).

Regarding “CACTCCACCATTGTCATCTTTACTATCGGTAATTGTTGATCGGAGTCACCTAGTGCAG”, the binding signal is 8440 fluorescence intensity (a.u.).

Take “GTTGAAGTTTTTGGCAGGGGTTAGTTTCGAAATAAGTTTTCGGAGTCACCTAGTGCAG”: the binding signal was 8170 fluorescence intensity (a.u.).

Take “ATATTTTCCGCCTACCCTGTACGCACGTTTATATACACAACGGAGTCACCTAGTGCAG”: the binding signal is 9400 fluorescence intensity (a.u.).

In the case of “TAATGGAAGTGGTTTACGTCGCTTCTGTCAATAAACACACCGGAGTCACCTAGTGCAG”, the binding signal is 48400 fluorescence intensity (a.u.).

For the sequence “GATCTCCATCTCCATCTCTCTCTCTCTCTCGAGCAGAGCACGGAGTCACCTAGTGCAG”, the binding signal was 8360 fluorescence intensity (a.u.).

On to “CGTTGACTTTTTTTCAACGTTTAATAATTTATCTTATTCACGGAGTCACCTAGTGCAG”, for which the binding signal was 12900 fluorescence intensity (a.u.).

With “GCCATGTGACTAGACCGAGCTAGCTCGCTCGATCGATCTCCGGAGTCACCTAGTGCAG”, the binding signal was 8510 fluorescence intensity (a.u.).

Take “GCGAGAGGGGACTGGGGAGGGGAGGGGCGGCGCTCGCTGGCGGAGTCACCTAGTGCAG”: the binding signal is 12500 fluorescence intensity (a.u.).

For the sequence “GAGGACGAAGTGGAGGCGGAGGGCAGGTGGGGAGGAGAGCCGGAGTCACCTAGTGCAG”, the binding signal was 8660 fluorescence intensity (a.u.).

In the case of “ATTTATTTTGGGATGGGGAGGGAGACAACTACAGTGTTTCCGGAGTCACCTAGTGCAG”, the binding signal was 18200 fluorescence intensity (a.u.).

Turning to “AGCTTCCTCCGTTTTTTTCTTTCTTTCTTTCTTTTTTTTTCGGAGTCACCTAGTGCAG”, the binding signal is 11800 fluorescence intensity (a.u.).

Take “GGCAACCACGTAATTCCCTCCCTTTTCAGTTACTCATCAACGGAGTCACCTAGTGCAG”: the binding signal is 9620 fluorescence intensity (a.u.).

Take “ACCGTCTCATCTTCTTCTTCCTCCTCCTCTGATCTTCTCCCGGAGTCACCTAGTGCAG”: the binding signal is 8220 fluorescence intensity (a.u.).
